# About 79,000 compounds went through this panel and 15% of them were active in at least one assay; those are over-represented in the sample as a whole. Unmarked numbers belong to inactive results. Calls of active or inactive are those of the source. Rule as the data show it: active = growth inhibition above about 70%; inactive = the rest.
# Assays:
# [1] = NCI Yeast Anticancer Drug Screen. Data for the rad52 strain (AID 147);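 also: 0% = growth of vehicle-treated control cultures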; details: S. cerevisiae rad52 mutant growth inhibition, active compounds read high
# How it was run: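 Inhibition of yeast growth, referenced to vehicle controls, was the measured output for a strain with defective DNA damage repair.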
# [2] = NCI Yeast Anticancer Drug Screen. Data for the wt1 strain (AID 149);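 also: 0% = growth of vehicle-treated wt1 cultures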; details: S. cerevisiae wt1 strain (SPY 50644) growth inhibition, active compounds read high
# How it was run: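 The wt1 strain was treated with compounds, and growth was compared with vehicle-treated cultures to give inhibition.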
# [3] = NCI Yeast Anticancer Drug Screen. Data for the rad50EPP+ strain (AID 151);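 also: 0% = growth of vehicle-treated control cultures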; details: S. cerevisiae rad50 mutant strain, active compounds read high
# How it was run: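 Genetically defined yeast (rad50EPP+, DNA damage repair alteration) is grown with compound, and inhibition of growth is expressed relative to vehicle-treated controls.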
# [4] = NCI Yeast Anticancer Drug Screen. Data for the rad50 strain (AID 155);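 also: 0% = growth of vehicle-only cultures of the same strain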; details: S. cerevisiae rad50 strain growth inhibition, active compounds read high
# How it was run: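 Cells are treated with compound, grown, and their growth is then scored against vehicle-only cultures of the same repair-deficient yeast strain.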
# [5] = NCI Yeast Anticancer Drug Screen. Data for the mec2-1 strain (AID 157); details: S. cerevisiae mec2-1 strain, active compounds read high
# How it was run: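 Each compound was tested on mec2-1 yeast, a strain altered in DNA damage repair or cell cycle control. Growth inhibition is reported relative to vehicle.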
# [6] = NCI Yeast Anticancer Drug Screen. Data for the rad14 strain (AID 159);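 also: 0% = growth of vehicle-treated control cultures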; details: S. cerevisiae rad14 strain growth inhibition, active compounds read high
# How it was run: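 Readout: yeast growth inhibition, referenced to vehicle-only cultures. Strain bears a defined alteration in DNA damage repair.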
# [7] = NCI Yeast Anticancer Drug Screen. Data for the sgs1 mgt1 strain (AID 161);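 also: 0% = growth of cultures given vehicle only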; details: S. cerevisiae sgs1 mgt1 strain, active compounds read high
# How it was run: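 Inhibition of yeast growth, normalised to vehicle-treated controls, is reported for a strain bearing genetic alterations in DNA damage repair.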
# [8] = NCI Yeast Anticancer Drug Screen. Data for the CLN2oe strain (AID 163);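 also: 0% = growth of vehicle-only control cultures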; details: S. cerevisiae CLN2oe strain, active compounds read high
# How it was run: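 First, the altered yeast strain was treated with each compound; second, its growth was measured; finally, inhibition was derived by comparison with vehicle controls.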
# [9] = NCI Yeast Anticancer Drug Screen. Data for the cln2 rad14 strain (AID 165);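 also: 0% = growth equal to vehicle treated cultures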; details: S. cerevisiae cln2 rad14 strain, active compounds read high
# How it was run: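 Test compounds were added to cln2 rad14 yeast cultures; inhibition of growth was then determined by comparison with vehicle treatment.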
# [10] = NCI Yeast Anticancer Drug Screen. Data for the bub3 strain (AID 167); details: S. cerevisiae bub3 mutant strain, active compounds read high
# How it was run: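 Part of a panel of yeast mutants defective in DNA damage repair or cell cycle regulation. Each strain is grown with compound, and inhibition is calculated relative to solvent-treated cultures.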
# [11] = NCI Yeast Anticancer Drug Screen. Data for the wt2 strain (AID 169);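 also: 0% = growth of vehicle-treated yeast cultures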; details: S. cerevisiae wt2 strain growth inhibition, active compounds read high
# How it was run: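 The panel's yeast strains carry defined changes in DNA repair or cell cycle genes. Each strain is grown with compound, and growth loss is scored relative to vehicle.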
# [12] = NCI Yeast Anticancer Drug Screen. Data for the mlh1 strain (AID 171);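 also: 0% = growth of vehicle-treated control cultures of the same strain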; details: S. cerevisiae mlh1 strain growth inhibition, active compounds read high
# How it was run: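 Inhibition values reflect reduced yeast growth in the presence of compound, referenced to vehicle controls, using a strain chosen for its alteration in DNA repair or cell cycle control.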
# [13] = NCI Yeast Anticancer Drug Screen. Data for the sgs1 strain (AID 173);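 also: 0% = growth of vehicle-only control cultures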; details: S. cerevisiae sgs1 mutant, active compounds read high
# How it was run: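 Vehicle-treated cultures served as reference for growth inhibition of a yeast strain altered in DNA damage repair or cell cycle control after compound exposure.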
# [14] = NCI Yeast Anticancer Drug Screen. Data for the mlh1 rad18 strain (AID 175); details: S. cerevisiae mlh1 rad18 strain growth inhibition, active compounds read high
# How it was run: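 Inhibition values reflect reduced growth of mutant yeast versus vehicle-treated controls following compound exposure; the mutations affect DNA damage repair.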
# [15] = NCI Yeast Anticancer Drug Screen. Data for the rad18 strain (AID 177); details: S. cerevisiae rad18 mutant growth inhibition, active compounds read high
# How it was run: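 Steps: expose repair-mutant yeast to compound; measure growth; express as inhibition relative to vehicle control.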
# [16] = at 5.0 µM (retest, dose inferred, filed as 0.5)
# [17] = at 50.0 µM (retest, dose inferred, filed as 5.0)
structure (smiles),measurement,setting,value
CCCCC(CC)C(=O)Oc1ccc(C(=O)c2ccccc2)c(O)c1 (stereo not drawn),growth inhibition,[1]; at 1.2 µM,4%
same,growth inhibition,[1]; at 3.7 µM,3%
same,growth inhibition,[1]; at 11.0 µM,6%
same,growth inhibition,[1]; at 33.0 µM,61%
same,growth inhibition,[1]; at 100.0 µM,98% (active)
same,growth inhibition,[2]; at 1.2 µM,-13%
same,growth inhibition,[2]; at 3.7 µM,-17%
same,growth inhibition,[2]; at 11.0 µM,-15%
same,growth inhibition,[2]; at 33.0 µM,37%
same,growth inhibition,[2]; at 100.0 µM,98% (active)
same,growth inhibition,[3]; at 1.2 µM,8%
same,growth inhibition,[3]; at 3.7 µM,13%
same,growth inhibition,[3]; at 11.0 µM,20%
same,growth inhibition,[3]; at 33.0 µM,54%
same,growth inhibition,[3]; at 100.0 µM,88% (active)
same,growth inhibition,[4]; at 1.2 µM,7%
same,growth inhibition,[4]; at 3.7 µM,4%
same,growth inhibition,[4]; [16],50%
same,growth inhibition,[4]; at 11.0 µM,15%
same,growth inhibition,[4]; at 33.0 µM,56%
same,growth inhibition,[4]; [17],76% (active)
same,growth inhibition,[4]; at 50.0 µM,74.9% (active)
same,growth inhibition,[4]; at 100.0 µM,96% (active)
same,growth inhibition,[5]; at 1.2 µM,10%
same,growth inhibition,[5]; at 3.7 µM,15%
same,growth inhibition,[5]; [16],53%
same,growth inhibition,[5]; at 11.0 µM,19%
same,growth inhibition,[5]; at 33.0 µM,61%
same,growth inhibition,[5]; [17],79% (active)
same,growth inhibition,[5]; at 50.0 µM,75.2% (active)
same,growth inhibition,[5]; at 100.0 µM,98% (active)
same,growth inhibition,[6]; at 1.2 µM,-5%
same,growth inhibition,[6]; at 3.7 µM,-6%
same,growth inhibition,[6]; at 11.0 µM,-8%
same,growth inhibition,[6]; at 33.0 µM,29%
same,growth inhibition,[6]; at 100.0 µM,97% (active)
same,growth inhibition,[7]; [16],-32%
same,growth inhibition,[7]; [17],91% (active)
same,growth inhibition,[7]; at 50.0 µM,82% (active)
same,growth inhibition,[8]; at 1.2 µM,0%
same,growth inhibition,[8]; at 3.7 µM,17%
same,growth inhibition,[8]; at 11.0 µM,19%
same,growth inhibition,[8]; at 33.0 µM,50%
same,growth inhibition,[8]; at 100.0 µM,97% (active)
same,growth inhibition,[9]; [16],48%
same,growth inhibition,[9]; [17],88% (active)
same,growth inhibition,[9]; at 50.0 µM,65%
same,growth inhibition,[10]; at 1.2 µM,21%
same,growth inhibition,[10]; at 3.7 µM,27%
same,growth inhibition,[10]; [16],-1%
same,growth inhibition,[10]; at 11.0 µM,32%
same,growth inhibition,[10]; at 33.0 µM,69%
same,growth inhibition,[10]; [17],89% (active)
same,growth inhibition,[10]; at 50.0 µM,73% (active)
same,growth inhibition,[10]; at 100.0 µM,98% (active)
same,growth inhibition,[11]; at 1.2 µM,-18%
same,growth inhibition,[11]; at 3.7 µM,-7%
same,growth inhibition,[11]; at 11.0 µM,-4%
same,growth inhibition,[11]; at 33.0 µM,37%
same,growth inhibition,[11]; at 100.0 µM,97% (active)
same,growth inhibition,[12]; at 1.2 µM,-9%
same,growth inhibition,[12]; at 3.7 µM,-10%
same,growth inhibition,[12]; at 11.0 µM,3%
same,growth inhibition,[12]; at 33.0 µM,55%
same,growth inhibition,[12]; at 100.0 µM,97% (active)
same,growth inhibition,[13]; at 1.2 µM,10%
same,growth inhibition,[13]; at 3.7 µM,9%
same,growth inhibition,[13]; at 11.0 µM,20%
same,growth inhibition,[13]; at 33.0 µM,63%
same,growth inhibition,[13]; at 100.0 µM,97% (active)
same,growth inhibition,[14]; [16],38%
same,growth inhibition,[14]; [17],77% (active)
same,growth inhibition,[14]; at 50.0 µM,69.3%
same,growth inhibition,[15]; at 1.2 µM,-4%
same,growth inhibition,[15]; at 3.7 µM,0%
same,growth inhibition,[15]; at 11.0 µM,17%
same,growth inhibition,[15]; at 33.0 µM,53%
same,growth inhibition,[15]; at 100.0 µM,97% (active)

# Reference: PubChem BioAssay (NCI)
